For test [1], the system named is XIP peptide (Xip251-270) binding. Description: XIP fragment 251-270 binding compounds – biochemical, small-molecule microarray, fluorescence 635/667 nm, 0.1 µg/mL protein, primary screen (AID 1182). The conditions noted are these: fluorescent protein binding, 635 nm, higher = more signal, called active from +8 up or from −8 down.
Test [2] relates to XIP peptide (Xip251-270). Description: compounds binding XIP fragment 251-270 – biochemical, small-molecule microarray, fluorescence 635/667 nm, 0.5 µg/mL protein, primary screen (AID 1183). The conditions noted are these: fluorescence 635 nm, higher = more signal.
Test [3] is described as follows: blood-stage malaria parasite viability loss – strain 3D7, DAPI fluorescence, 100 nL, primary screen (AID 1184).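 Also: parasites grown inside human red blood cells in medium with human serum.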 The conditions noted are these: P. falciparum 3D7 growth, 3 d, higher = more signal.
For test [4], the target named is Homeobox protein Hox-A13 (Mus musculus) (UniProt Q62424). As to the kind of experiment: disruptors of Hoxa13 oligonucleotide interaction – biochemical, fluorescence polarization, labeled oligonucleotide, primary screen (AID 1185). The conditions noted are these: Hoxa13:DNA binding, 15 min, higher = more signal, called active from +8 up or from −8 down. In general terms: Polarisation of emitted light reports the rotation of a fluorescent probe.

Test [5] in a line: blockers of DNA damage checkpoint Chk1 activation – imaging, HeLa, hydroxyurea, phospho-Chk1 antibody, percent positive cells, primary screen (AID 1186). The following applies: hydroxyurea-induced phospho-Chk1 immunofluorescence imaging, higher = more signal.
Test [6] in a line: blockers of DNA damage checkpoint Chk1 activation – imaging, HeLa, hydroxyurea, phospho-Chk1 nuclear intensity, primary screen (AID 1187). The following applies: hydroxyurea-induced phospho-Chk1 immunofluorescence imaging, higher = more signal.

The source made the active and inactive calls. Unless noted, no rule for the calls is given here.

Homeobox protein Hox-A13 (Mus musculus), sequence (Q62424 whole entry, looked up): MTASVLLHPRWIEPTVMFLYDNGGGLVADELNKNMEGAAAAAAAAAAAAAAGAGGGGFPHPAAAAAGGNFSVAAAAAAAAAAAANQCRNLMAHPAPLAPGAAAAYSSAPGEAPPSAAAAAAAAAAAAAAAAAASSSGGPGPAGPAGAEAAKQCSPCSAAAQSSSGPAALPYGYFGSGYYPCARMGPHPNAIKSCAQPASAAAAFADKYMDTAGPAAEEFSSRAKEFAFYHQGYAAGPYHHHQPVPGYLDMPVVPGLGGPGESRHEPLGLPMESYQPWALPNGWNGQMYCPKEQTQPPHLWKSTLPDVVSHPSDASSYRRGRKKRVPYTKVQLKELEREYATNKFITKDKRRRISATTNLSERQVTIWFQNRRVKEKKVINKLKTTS

As to `COc1ccc(C#Cc2ccc3c(c2)[C@]2(C(=O)N3)[C@H](C(=O)Nc3nc4ccccc4s3)[C@H]3C(=O)O[C@H](c4ccccc4)[C@H](c4ccccc4)N3[C@@H]2c2ccc(O)cc2)cc1`, the composite z-score in test [1] is 0.0642 (inactive); in test [2], 0.73. In addition, the z-score is -0.435 in test [3], -0.717 (inactive) in test [4], -0.0599 (inactive) in test [5] and -0.17 (inactive) in test [6].

Regarding `C=C(/C(=C/C[C@H](OC(C)=O)c1ccc(CO)o1)c1cc(C(=O)OC)ccc1OC)C(C)C`, the results for the composite z-score in test [1] and in test [2] were -0.508 (inactive) and -0.567, respectively. Also, the z-score is -2.09 in test [3], -4.8 (inactive) in test [4], -0.33 (inactive) in test [5] and -0.286 (inactive) in test [6].

Take `COc1cc2c(cc1OC)CN(C(=O)[C@H]1[C@@H]3C(=O)O[C@@H](c4ccccc4)[C@@H](c4ccccc4)N3[C@@H](c3ccc(O)cc3)[C@]13C(=O)Nc1ccccc13)CC2`: the composite z-score is 0.602 (inactive) in test [1] and 0.755 in test [2]. Moreover, the z-score was -0.044 in test [3], -2.37 (inactive) in test [4], -0.169 (inactive) in test [5] and -0.238 (inactive) in test [6].

On to `COCCOC(=O)N1C(=O)[C@@]2(c3cc(C#CCCO)ccc31)[C@H](C(N)=O)[C@H]1C(=O)O[C@H](c3ccccc3)[C@H](c3ccccc3)N1[C@@H]2c1ccc(O)cc1`, for which the composite z-score is -0.13 (inactive) in test [1] and -0.452 in test [2]. Besides, the z-score in test [3] was 2.08; in test [4], -4.08 (inactive); in test [5], 0.0513 (inactive); in test [6], -0.0312 (inactive).

Consider `CC1CC/C=C\[C@H]2OC34C=CCN(Cc5ccccc5)C(=O)[C@H]3N(CCCO)C(=O)[C@@H]4C2C(=O)O1` (some centres not stated), for which the composite z-score in test [1] was 0.15 (inactive); in test [2], 0.737. In addition, the z-score in test [3] was 0.295; in test [4] it was -4.95 (inactive); in test [5] it was -0.364 (inactive); in test [6], -0.491 (inactive).

As to `CCCCN1CC=CC23O[C@@H]4C=CCCOC(=O)C4[C@H]2C(=O)N(CCCCCCO)[C@@H]3C1=O` (some centres not stated), the composite z-score in test [1] was 0.249 (inactive); in test [2] it was 0.847. Moreover, the z-score is -0.35 in test [3], -4.29 (inactive) in test [4], 0.809 (inactive) in test [5] and 0.79 (inactive) in test [6].

Take `CO[C@H]1O[C@H](CO)[C@@H](OC(=O)Nc2ccc(Oc3ccccc3)cc2)[C@H](OC(=O)Nc2ccc3c(c2)OCO3)[C@H]1OC(=O)Nc1ccc2c(c1)OCO2`: the composite z-score was 0.69 (inactive) in test [1] and 0.891 in test [2]. Further, the z-score was -2.33 in test [3], -5.25 (inactive) in test [4], -0.334 (inactive) in test [5] and -0.152 (inactive) in test [6].

Regarding `CN(C)CCCC[C@@H]1NC(=O)[C@H]2C[C@@H](C(=O)NCCCCCCN)[C@@H](c3ccc(O)cc3)N2C1=O`, the composite z-score in test [1] is 1.38 (inactive); in test [2], 0.785. Besides, the z-score was -0.135 in test [3], -1.16 (inactive) in test [4], 0.323 (inactive) in test [5] and 0.362 (inactive) in test [6].

Turning to `C=C(C)[C@@H]1CC=C(C(O)C2C=CC3C(=O)N(c4ccccc4)C(=O)C3N2Nc2ccccc2)CC1` (some centres not stated), the composite z-score in test [1] is 0.0668 (inactive); in test [2] it was 0.717. Besides, the z-score in test [3] is 0.759; in test [4] it was -2.62 (inactive); in test [5] it was -0.437 (inactive); in test [6] it was -0.626 (inactive).

For the compound `COC(=O)[C@@]1(Cc2ccc(OC)cc2)[C@H]2c3cc(C(=O)N4CCCC4)n(Cc4ccc(O)c(OC)c4)c3C[C@H]2CN1C(=O)c1ccccc1`, the composite z-score is 1.29 (inactive) in test [1] and 0.575 in test [2]. Besides, the z-score in test [3] was -1.65; in test [4], -4.69 (inactive); in test [5], 0.449 (inactive); in test [6], 0.27 (inactive).

As to `CCCC#C[Si](O[C@H](CC)c1cn(Cc2cccc(Cl)c2)nn1)(C(C)C)C(C)C`, the results for the composite z-score in test [1] and in test [2] were -0.0517 (inactive) and 0.298, respectively. In addition, the z-score is -0.0039 in test [3], -0.759 (inactive) in test [4], -0.501 (inactive) in test [5] and -0.675 (inactive) in test [6].

`C=C(C)[C@@H]1CC=C(C(O)C2C=CC3C(=O)N(C)C(=O)C3N2Nc2ccccc2)CC1` (some centres not stated): the composite z-score in test [1] was 0.469 (inactive); in test [2], 0.147. The z-score was -0.0575 in test [3], -4.59 (inactive) in test [4], -0.63 (inactive) in test [5] and -0.968 (inactive) in test [6].

As for `O=C1C2C=CC(C(O)Cc3ccccc3)N(n3cnnc3)C2C(=O)N1Cc1ccccc1` (configuration not stated), the composite z-score in test [1] was -0.139 (inactive); in test [2], 0.686. Also, the z-score in test [3] was -1.29; in test [4], -3.18 (inactive); in test [5] it was -0.179 (inactive); in test [6], -0.472 (inactive).

In the case of `C=CCNC(=O)[C@H]1[C@@H]2C(=O)O[C@@H](c3ccccc3)[C@@H](c3ccccc3)N2[C@@H](c2ccccc2OCCO)[C@]12C(=O)Nc1ccc(C#CCCO)cc12`, the figures for the composite z-score in test [1] and in test [2] were 0.749 (inactive) and 0.369, respectively. Besides, the z-score in test [3] was -2.08; in test [4] it was -3.91 (inactive); in test [5], -0.677 (inactive); in test [6] it was -1.24 (inactive).

As to `O=C(c1ccccc1)N1C(=O)[C@@]2(Cc3ccccc31)N=C(c1ccc(OCCCO)cc1)O[C@H]2c1ccccc1`, the values for the composite z-score in test [1] and in test [2] were 1.68 (inactive) and 0.841, respectively. Further, the z-score is -2.09 in test [3], -5.9 (inactive) in test [4], 0.0794 (inactive) in test [5] and 0.255 (inactive) in test [6].

On to `[N-]=[N+]=Nc1ccccc1[C@H]1OC(c2ccc(OCCCO)cc2)=N[C@@]1(CCS(=O)(=O)c1ccccc1)C(N)=O`, for which the composite z-score is 1.21 (inactive) in test [1] and 0.941 in test [2]. Further, the z-score in test [3] is -1.42; in test [4], -4.72 (inactive); in test [5], -0.23 (inactive); in test [6], 0.052 (inactive).

Regarding `COC(=O)C[C@H]1O[C@]2(C(=O)N(C)c3ccccc32)[C@@H](C)[C@@H]1[Si](C)(C)F`, the composite z-score in test [1] is -0.0066 (inactive); in test [2] it was 0.181. The z-score in test [3] is 0.522; in test [4] it was -1.19 (inactive); in test [5], 0.23 (inactive); in test [6] it was 0.843 (inactive).

(Values after PubChem BioAssay.)
